Screens as filed in PubChem.
Rtt109 Vps75 = inhibitors of C. albicans Rtt109/Vps75 HAT, primary screen, biochemical, ThioGlo CoA-SH fluorescence, plate reader; Histone acetyltransferase RTT109 (Candida albicans (strain SC5314 / ATCC MYA-2876)), …; purified Rtt109/Vps75, 4 h; inhibition, % at 34.9 µM; hit rate 0.16% among 330,000;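 active = inhibition of at least 50% in every replicate; inconclusive = best replicate reaches 50% inhibition but some replicates fall short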
SMARCA2 act = SMARCA2 (BRM) function activators, primary screen, cell-based, luminescence, high throughput | activation, % at 9.1 µM | hit rate 1% among 370,000 | MG213 cells, MMTV-luciferase reporter, dexamethasone, overnight; in the data active = activation above about 7.8%;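 note: 0% = vehicle wells and 100% = reference activator wells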
dFosB act-1 = activators of delta FosB homodimer, primary screen, biochemical, fluorescence polarization, TAMRA-CDK5 oligo, single point; Protein FosB (Mus musculus), P13346; purified delta FosB; percent of positive-control signal above neutral wells; activation, % at 25 µM; hit rate 0.99% among 340,000; AID 493131, 2011;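 active = mean activation above about 17%, with every replicate also reaching it, limit read from the data, passing the limit was not always enough; inconclusive = only one of the two conditions met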
Target sequence (P13346 whole entry, looked up): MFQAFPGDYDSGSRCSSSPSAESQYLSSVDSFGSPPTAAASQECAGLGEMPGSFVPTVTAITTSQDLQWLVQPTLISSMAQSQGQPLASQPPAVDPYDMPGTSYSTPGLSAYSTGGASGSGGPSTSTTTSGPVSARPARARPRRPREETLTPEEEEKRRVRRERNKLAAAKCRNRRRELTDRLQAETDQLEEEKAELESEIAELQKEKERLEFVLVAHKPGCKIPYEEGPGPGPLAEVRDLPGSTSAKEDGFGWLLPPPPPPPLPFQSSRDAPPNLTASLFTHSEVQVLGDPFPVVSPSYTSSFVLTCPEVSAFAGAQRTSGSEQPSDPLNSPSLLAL
CDK5 inh = inhibitors of human CDK5/p35 kinase, primary screen, biochemical, single concentration. Cyclin-dependent kinase 5 (Homo sapiens) + Cyclin-dependent kinase 5 activator 1 (Homo …. Recombinant CDK5/p35, ADP-Glo luminescence, 60 min. inhibition, % at 10 µM. hit rate 0.01% among 330,000;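 active = highest replicate inhibition of at least 50% and at least 75% of replicates reaching 50%; inconclusive = only one of the two criteria met; inactive = both criteria failed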;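 note: plate controls were DMSO neutral control for no effect and GW8510 at 10 µM for full effect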
esBAF inh = Bmi1 luciferase reporter increase in mESCs, primary screen, esBAF inhibitor project, mouse ES cells, Bmi1 luciferase knock-in, single point; AID 602393, 2012; reporter increase, % at 12.5 µM; 24 h; 100% = twice the neutral-well signal; hit rate 2% among 350,000; in the data active = activation above about 40%; inconclusive = no clear call, values can overlap the other calls;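 note: 0% = median of the plate's neutral control wells and 100% = double that signal; a rise in the Bmi1 reporter signal indicates esBAF inhibition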
DYRK1A inh = rat Dyrk1A kinase inhibitors, primary screen, biochemical, single point, plate reader | Dual specificity tyrosine-phosphorylation-regulated kinase 1A (Rattus norvegicus), Q63470 | ADP-Glo luminescence, NFATc1 peptide | inhibition, % at 12.5 µM | hit rate 0.43% among 310,000 | AID 504441, 2011; in the data active = inhibition above about 50%;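 note: plate controls were vehicle with enzyme for no effect and no enzyme for full effect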
dFosB act-2 = activators of mouse delta FosB DNA binding, confirmation, biochemical, fluorescence polarization, TAMRA-CDK5 oligo, cherry-picked samples. activation, % at 24.9 µM. shares compounds with dFosB act-1. 2,400 tested, under 10 active. purified delta FosB; normalised: neutral wells 0, positive control 100;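 active = highest replicate activation at or above 34% and every replicate reaching that threshold; inconclusive = meets only one of the two criteria; inactive = meets neither criterion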;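 note: higher polarization means more probe DNA bound by delta FosB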
Starred values were filed as active, the others as inactive; u = inconclusive; x = not tested or not shown. In the library only some 3.2% were active in any assay of this set; here they are far more common.

SMILES	Rtt109 Vps75	SMARCA2 act	dFosB act-1	CDK5 inh	esBAF inh	DYRK1A inh	dFosB act-2
C[C@@H]1CN([C@@H](C)CO)S(=O)(=O)c2ccc(-c3ccc(C#N)cc3)cc2O[C@@H]1CN(C)C(=O)CN(C)C	x	x	x	x	-3	x	x
Nc1nc(NCCCN2CCOCC2)nc(Nc2cccc(Cl)c2)c1[N+](=O)[O-]	1	-4	63*	0	x	0	x
CNC[C@@H]1Oc2cc(C#CC(C)(C)O)ccc2S(=O)(=O)N([C@@H](C)CO)C[C@H]1C	x	x	x	x	-3	x	x
CCc1ccc(NC(=O)CCCNC(=O)Cn2cnc3sc(C)c(C)c3c2=O)cc1	-2	-3	32*	1	-4	4	0
COc1ccc(NC(=O)Nc2cccc3c2O[C@H](CN(C)S(=O)(=O)c2ccc(F)cc2)[C@H](C)CN([C@@H](C)CO)C3=O)cc1	x	x	x	x	13	x	x
COc1cc(CNc2ccc3[nH]c(=O)[nH]c3c2)ccc1OCc1ccccc1	6	-1	2	-2	25	-5	x
CCOc1ccc2nc(NC(=O)CC3Oc4ccccc4NC3=O)sc2c1 (centres undefined)	-2	-4	29*	1	13	-4	3
COc1ccccc1-c1cn(CC[C@H]2CC[C@@H](NC(=O)NC(C)C)[C@H](CO)O2)nn1	x	x	x	x	3	x	x
CCOc1ccc(NC(=O)Cn2nnc(-c3ccccc3NC(=O)C3CC3)n2)cc1	2	0	60*	-1	2	-3	1
CO[C@H]1CN(C)C(=O)c2cc(NS(=O)(=O)c3ccc(Oc4ccccc4)cc3)ccc2OC[C@@H](C)NC[C@@H]1C	x	x	x	x	-1	x	x
CN(C)/C=N/c1sc2c(c1C#N)CCCC2	1	0	-4	-4	19	2	x
C[C@@H]1CN([C@@H](C)CO)C(=O)c2cc(NC(=O)NC3CCCCC3)ccc2O[C@@H](C)CCCCO[C@H]1CN(C)C(=O)c1ccccc1	x	x	x	x	-1	x	x
O=C1CC(C(=O)Nc2ccc(Cl)cc2)S/C(=N\N=C\c2ccco2)N1 (centres undefined)	-6	-2	45*	1	x	4	0
COc1ccc(-c2noc(CSc3nc(N)c(-c4ccccc4)c(=O)[nH]3)n2)cc1	2	-3	62*	0	4	5	-1
Cc1sc2ccc3sccc3c2[n+]1C	u	2	0	1	-13	3	x
Cc1c(Cl)cccc1NC(=O)Cn1cc(C(F)(F)F)cc(Cl)c1=O	3	1	57*	0	x	4	1
COCCN(C(=O)COC(=O)COc1ccc2ccccc2c1)c1c(N)n(Cc2ccccc2)c(=O)[nH]c1=O	0	-3	19*	0	-5	4	0
CO[C@H]1CC[C@@H]2CCOc3c(C#N)cccc3C(=O)N(C)C[C@H](OC)[C@@H](C)C(=O)N(C)C[C@@H]1O2	x	x	x	x	1	x	x
CNc1ccc(C(=O)OCC(=O)NCc2ccc3c(c2)OCO3)cc1[N+](=O)[O-]	-10	-2	36*	-1	-4	x	-1
O=C(Cn1nc(-c2ccccc2)ccc1=O)Nc1ccc(NC(=O)c2ccccn2)cc1	0	2	25*	-2	x	2	0
C[C@@H]1CN([C@@H](C)CO)C(=O)c2cccc(NC(=O)Nc3ccc(F)cc3)c2O[C@@H]1CN(C)Cc1ccc(Oc2ccccc2)cc1	4	-1	43*	0	5	11	0
CCOc1ccccc1OCCOCCOc1ccccc1[N+](=O)[O-]	16	-4	3	0	x	-3	x
CCOC(=O)c1c(NC(=O)C2c3ccccc3Oc3ccccc32)sc(C(N)=O)c1C	1	0	32*	0	-1	6	2
CO[C@H](CN(C)S(=O)(=O)c1cccc(Cl)c1)[C@@H](C)CN([C@@H](C)CO)S(=O)(=O)c1cccc(Cl)c1	x	x	x	x	0	x	x
O=[N+]([O-])c1ccc(/C=N/Nc2nc(NCc3ccccc3)nc(N3CCOCC3)n2)cc1	1	1	27*	-1	x	-2	2
SMILES	Rtt109 Vps75	SMARCA2 act	dFosB act-1	CDK5 inh	esBAF inh	DYRK1A inh	dFosB act-2
O=C1C2=C(NC(=S)NC2c2ccc(Cl)cc2)NC(c2ccc(Cl)cc2)N1c1ccc(Cl)cc1 (centres undefined)	-3	-3	82*	1	-7	-2	0
O=C1CC(c2ccc(O)c(O)c2)Oc2c1ccc(O)c2O (centres undefined)	10	1	-7	2	3	34	x
CCN(CC)S(=O)(=O)c1ccc(-c2nnc(SCC(=O)Nc3ccc(OC)cc3)o2)cc1	3	5	107*	-4	0	2	1
Cc1ccc2nc(-c3cccc(Br)c3)cc(C(=O)NC3=NCCS3)c2c1	-11	-4	44*	-1	x	x	-1
COc1ccc(Nc2nnc(SCC(=O)/C=C3/N(C)c4ccccc4C3(C)C)s2)cc1	4	0	43*	0	x	-1	1
C[C@@H]1CN([C@H](C)CO)C(=O)Cc2cc(NC(=O)Cn3cnnn3)ccc2O[C@H]1CN(C)C(=O)Nc1ccc(F)cc1	x	x	x	x	4	x	x
CCOc1ccc(Br)cc1C(=O)Nc1ccc(C(=O)NCC(C)C)cc1	15	-2	74*	0	x	9	2
COc1ccc(NC(=O)Cn2nnc(C(=O)Nc3ccc(F)c(Cl)c3)c2N)cc1OC	29	-2	23*	1	-5	-4	3
COc1ccc(-c2nn(C)c(=O)c3ccccc23)cc1NC(=O)Cn1nc(-c2ccccc2)c2ccccc2c1=O	-6	-3	19*	1	x	8	-1
Cc1ccc(NC(=O)CC2S/C(=N/N=C/C=C/c3ccccc3)NC2=O)cc1Cl (centres undefined)	2	-1	-13	-1	x	0	x
Cc1ccccc1NC(=O)Cn1nnc2c(cnn2-c2ccc(F)cc2)c1=O	2	0	18*	-1	-10	x	4
COc1ccc(CCNc2ccc(C(CC(N)=O)NC(=O)c3ccccc3)cc2[N+](=O)[O-])cc1 (centres undefined)	-1	0	32*	1	8	3	-2
COc1cc(/C=C/C(=O)c2ccc(Cl)s2)cc(OC)c1O	-1	x	-3	-2	10	-2	x
